# Source: PubChem BioAssay (NCI)
# “And” between values parts separate entries of the source, which are not always exact repeats. Equal values may be shown once. Compounds without any hit were thinned out: in the full panel of roughly 83,000, 20% have a hit.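 Note: values are percent growth. 100 is the growth of untreated cells, values between 100 and 0 indicate rising inhibition; between -100 and 0 indicates cell death.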 The source made the active and inactive calls. The calls were made as follows: active = growth percent below 10; inactive = the rest.
# System: MDA-MB-468 breast
# Assay: NCI-60 one-dose screen, 48 h (100 = growth as untreated, 0 = no growth, -100 = all killed)
# Conditions: 10 µM unless noted
row,SMILES,growth
1,O=C(O)c1[nH]c(=O)[nH]c(=O)c1[N+](=O)[O-],109% (inactive)
2,COc1ccc2[nH]c(=O)c(CNc3ccc(Nc4nccc(-c5ccc(Cl)cc5)n4)cc3)cc2c1,88% (inactive)
3,O=C(O)CS(=O)c1ccc(Cl)cc1 (stereo not given),103% (inactive)
4,CN(C)CCNC(=O)c1cccc(-c2cnc3ccc(-c4ccc5c(c4)OCO5)nn23)c1,66.9% (inactive)
5,CCCCCCCCn1cc(C2=C(c3coc4ccc(OC)cc34)C(=O)NC2=O)c2ccccc21,103% (inactive)
6,CN1CCN(Cc2ccc(NC(=O)c3[nH]ncc3Nc3ccnc4ccsc34)cc2)CC1,18.5% (inactive)
7,COC(=O)/C=C/C(=O)c1cc(C)cc(C)c1O,110% (inactive)
8,CC(=O)Nc1ccc2c(c1)Cc1c(F)cccc1-2,8.46% (active)
9,CCOC(=O)c1nn(-c2ccc(C)cc2)c(=O)c2c(N)c(C#N)c(-c3ccc(OC)cc3)cc12,102% (inactive)
10,COC(=O)c1ccc2[nH]c(O)c(C(=Nc3ccc(N(C)C(=O)CN4CCN(C)CC4)cc3)c3ccc([N+](=O)[O-])cc3)c2c1,85.9% (inactive)
11,C(=N\OCCc1ccccc1)/c1ccccn1,112% (inactive) and 107% (inactive)
12,O=C(OCc1ccc2c(Cl)cc(Cl)c(O)c2n1)n1cncn1,14% (inactive)
13,CN(C)CCCNc1c2ccc(Cl)cc2nc2c1oc1ccccc12,-49.6% (active)
14,Nc1c(C(=O)Nc2ccccc2Cl)sc2nc3c(cc12)CCCCCC3,-1.41% (active)
15,COc1ccccc1C(=O)Nc1cccc2c1C(=O)C(=O)C=C2,103% (inactive)
16,O=C(N/N=C/c1ccccc1)N/N=C/c1ccccc1,108% (inactive) and 96.4% (inactive)
17,C#CCOc1ccc2ncnc(Nc3cccc(CNC(=O)C=C)c3)c2c1,89.2% [8.25 µM] (inactive)
18,CC(=O)c1ccc2c(c1)CCc1ccccc1-2,94.9% (inactive)
19,Cn1c(O)c(N=NC(=O)c2cc(-c3ccccc3)on2)c2ccccc21,107% (inactive)
20,COc1cc(-c2ccc(N=Nc3ccc4c(S(=O)(=O)O)ccc(N)c4c3O)c(OC)c2)ccc1N=Nc1ccc2c(S(=O)(=O)O)ccc(N)c2c1O,120% (inactive)

row,SMILES,growth
1,c1ccc2c(N3CCCCC3)ncnc2c1,75.9% (inactive)
2,CCCCNC(=O)NS(=O)(=O)c1ccc(N2N=C(c3ccc(C)cc3C)CC2c2ccc(OC)cc2)cc1 (stereo not given),65.1% (inactive)
3,COC(=O)c1c2c(c(C)[n+]([O-])c1C)C(=O)C(NCc1ccc(OC)cc1)=CC2=O,-6.29% (active)
4,Cc1nn(-c2ccccc2)c(-n2ccnc2)c1/C=N/Nc1nc(-c2ccc(Cl)c(Cl)c2)cs1,-8.71% (active)
5,CCN1C(=O)C(C)C=C(C)C=C1C (stereo not given),110% (inactive)
6,Nc1nc(I)c2ncn(C3OC(CO)C(O)C3O)c2n1 (stereo not given),115% (inactive)
7,CCN(CC)Cc1cccc(C(=O)OC)c1,97.2% (inactive)
8,CC1=C(C(=O)Nc2ccc(F)cc2)C(c2ccc(Cl)cc2)C2=C(CC(C)(C)CC2=O)N1 (stereo not given),89.4% (inactive)
9,COc1ccc2c(=O)cc(C(Cl)(Cl)Cl)oc2c1,-81.2% (active)
10,COc1ccc(C2C(c3ccccc3)C(=O)N2c2cc(OC)c(OC)c(OC)c2)cc1I (stereo not given),15.7% (inactive)
11,O=C(Nc1ccc(Oc2ccc(Nc3nc4ccccc4s3)cc2)cc1)Nc1ccc(Cl)c(C(F)(F)F)c1,4.56% (active)
12,O=c1[nH]nc(-c2ccc(Cl)cc2)cc1Cc1cccc([N+](=O)[O-])c1,102% (inactive)
13,COc1c([C@@H](CC(C)C)OC(C)=O)ccc2c1C(=O)OCc1cc(C)cc(O)c1O2,8.08% (active)
14,OCCOCCN(Cc1ccccn1)Cc1cc(I)cc(I)c1O,88% (inactive)
15,Cc1cccc(/C=N/Nc2cc(C)c3cccc(C)c3n2)n1,88.7% (inactive)
16,COC(=O)C(Cc1ccccc1)NC(=O)c1ccc(NC(=O)c2[nH]c(C)c(Cl)c2Cl)c(OC(C)C)c1 (stereo not given),96.8% (inactive)
17,COc1cccc(NC(=O)c2sc3nc(C)c(C(=O)c4ccccc4)cc3c2N)c1,62.1% (inactive)
18,Cc1cc2nc(CC(=O)c3ccncc3)c(=O)[nH]c2cc1C,102% (inactive)
19,Cc1ccc(NC(=O)c2sc3nc4c(cc3c2N)C(=O)CCC4)cc1,32.7% (inactive)
20,COc1ccccc1/C(C)=N/NC(=O)CSc1nc2ccccc2c(=O)n1Cc1ccc(S(N)(=O)=O)cc1,98.8% (inactive)
